From PubChem BioAssay (Tox21)
Calls of active or inactive are those of the source. Calls come from the whole dose curve; as a rule, active = well fitted activation curve with a large enough effect in the repeat runs; inconclusive = weak or mixed curves; inactive = flat fitted curve, though single readings scatter.

test: A CellTox Green Cytotoxicity Assay to monitor cytotoxicity in HEK293 cells - 0 hour (AID 1224869); conditions: CellTox Green fluorescence; series mostly up to 76.8 µM; note: nearly all actives have a fitted effect of over 50% in size
Excerpt: National Center for Advancing Translational Sciences [NCATS]
NIH Chemical Genomics Center [NCGC]
U.S. Environmental Protection Agency [EPA]
National Institutes of Environmental Health Sciences [NIEHS]
National Toxicology Program [NTP]
Cell-based models are critical for drug discovery. Determining the natural cytotoxic effects resulting from test compounds is an essential research activity. A CellTox Green Cytotoxicity Assay to monitor cytotoxicity in real time of continues cell culture during 40 hours of the compound treatment was used to screen Tox21 10K library compounds in Hek293 cells. CellTox Green Cytotoxicity Assay is a nonlytic, homogeneous, biofluorescent method to measure cytotoxicity in cell culture after experimental manipulation. The assay system uses a proprietary asymmetric cyanine dye that is excluded from viable cells but preferentially stains the dead cell's DNA. […] Viable cells produce no appreciable increases in fluorescence. Therefore, the fluorescence signal produced by the binding interaction with dead cell DNA is proportional to cytotoxicity.
The mixture of Hek293 cell suspension and reagents were dispensed at 600cells/6 ul/well in 1536-well tissue culture treated black solid bottom plates using a Multidrop dispenser. After the assay plates were incubated at a 37 C/5% CO2 incubator for 5 hours, 23 nL of compounds dissolved in DMSO, positive and negative controls was transferred to the assay plate by a pintool work station. The plates were incubated at 37 C for 40 hours. The fluorescence intensity were measured at 0h, 8h, 16h, 24h, 32h and 40h time points using ViewLux plate reader during compound treatment.

Compound	outcome
O=C(Cl)OCc1ccccc1	inactive
Cc1cccc2sc3nncn3c12	inactive
C=C1C[C@@H]2[C@H](CC[C@]3(C)C(=O)CC[C@@H]23)[C@@]2(C)C=CC(=O)C=C12	inactive
ClCC1CO1 (stereo not given)	inactive
ClCCN1CCCC1	inactive
C[C@H](N)C(=O)c1ccccc1	inactive
ClCOCCl	inactive
BrCc1ccc(Br)cc1	inactive
CN(C)C1CCCCC1	inactive
CCCC[N+](=O)[O-]	inactive
CC#Cc1cc(C)nc(Nc2ccccc2)n1	inactive
CC(Cc1ccccc1)NCCn1cnc2c1c(=O)n(C)c(=O)n2C (stereo not given)	inactive
c1ccc2c(c1)CCNC2	inactive
C=CC(=O)OCCN(C)C	inactive
CC(C)C(C)(N)C#N (stereo not given)	inactive
C=CCc1cc(OC)c2c(c1)OCO2	inactive
O=P(O)(O)c1ccccc1	inactive
Cc1ccc2cc(C)ccc2c1	inactive
CC(C)(C)C(=O)C(Cl)Cl	inactive
CC(O)CCl (stereo not given)	inactive

Compound	outcome
CCN1CCCC1CNC(=O)C(O)(c1ccccc1)c1ccccc1 (stereo not given)	inactive
CCCC(C)C1(CC)C(=O)N=C(S)NC1=O (stereo not given)	inactive
C/C=C/CC#N	inactive
CN(C)C(=O)Oc1cc(OC(=O)N(C)C)cc(C(O)CNC(C)(C)C)c1 (stereo not given)	inactive
O=C(CCl)NCO	inactive
CCOC(=O)N(C)N=O	inactive
O=C(O)CBr	inactive
COc1ccccc1OC	inactive
Clc1ccc(C(Cl)(Cl)Cl)cn1	inactive
CCC1(CC)C(=O)C=CNC1=O	inactive
COP(=O)(OC)O/C(C)=C/C(=O)N(C)C	inactive
CCCCCCCCBr	inactive
CCN(CC)CCOC(=O)C(O)(c1ccccc1)c1ccccc1	inactive
CON(C)C(=O)Nc1ccc(Br)cc1	inactive
CCc1ccc(C2CCNCC2)cc1	inactive
CCCCCCCC(=O)Cl	inactive
O=[N+]([O-])CCO	inactive
CCOC(=O)COc1ccc(Cl)cc1Cl	inactive
CC(C)(N)Cc1ccccc1Cl	inactive
CC(C)(O)C(Cl)(Cl)Cl	inactive
